Source: the supplement of paper PMC3334620
Whole data set: some 33,000 sequences, median “E-score (-0.5 to 0.5)” near -0.016, cut for the highest 2% near 0.3. The entries come from a sample that favours the highest values as a whole.

Target: T1, Yer184c (UniProt P39961)
T1 sequence: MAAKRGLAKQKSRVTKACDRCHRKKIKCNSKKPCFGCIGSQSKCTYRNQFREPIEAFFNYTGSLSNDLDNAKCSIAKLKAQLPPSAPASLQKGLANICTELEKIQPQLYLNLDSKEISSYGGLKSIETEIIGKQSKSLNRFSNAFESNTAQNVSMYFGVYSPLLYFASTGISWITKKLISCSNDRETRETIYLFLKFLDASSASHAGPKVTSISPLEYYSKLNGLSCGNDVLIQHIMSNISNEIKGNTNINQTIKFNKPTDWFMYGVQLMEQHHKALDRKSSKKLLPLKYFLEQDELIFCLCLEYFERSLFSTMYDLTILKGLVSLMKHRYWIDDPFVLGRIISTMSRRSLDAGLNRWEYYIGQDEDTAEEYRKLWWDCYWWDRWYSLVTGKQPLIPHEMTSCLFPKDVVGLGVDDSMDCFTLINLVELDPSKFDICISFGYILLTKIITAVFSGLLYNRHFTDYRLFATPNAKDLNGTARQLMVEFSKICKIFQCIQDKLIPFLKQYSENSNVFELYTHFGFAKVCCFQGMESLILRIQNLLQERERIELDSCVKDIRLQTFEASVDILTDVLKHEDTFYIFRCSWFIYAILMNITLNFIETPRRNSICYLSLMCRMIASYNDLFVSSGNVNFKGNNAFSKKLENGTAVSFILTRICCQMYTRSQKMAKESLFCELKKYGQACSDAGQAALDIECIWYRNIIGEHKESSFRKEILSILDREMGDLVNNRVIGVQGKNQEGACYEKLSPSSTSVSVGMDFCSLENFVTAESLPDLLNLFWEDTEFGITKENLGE
Assay: PBM E-score (8-mer binding enrichment) (E-score (-0.5 to 0.5)); higher = stronger / more preferred TF binding
Conditions: protein concentration: 100 nM; construct: GST-full length
Outline: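 Detection of bound protein used fluorescent anti-GST, with scans normalised by masliner. The proteins were GST-tagged yeast transcription factors applied at about 100-200 nM to universal all-10-mer Agilent arrays made double-stranded by primer extension. Each ungapped eight-base word, pooled with its reverse complement, was scored with an E-score from the Universal PBM Analysis Suite.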

Row | Sequence | PBM E-score
1 | CTAAATTA | 0.202
2 | AAGCGCTT | 0.306
3 | CCAGATCA | 0.135
4 | ATCAAGTG | -0.132
5 | AATCTAAT | 0.0331
6 | CCCATGAC | -0.117
7 | AGCCGACT | -0.00308
8 | GGCGCCAA | -0.0615
9 | CATAAAAA | 0.252
10 | ACTTCGGG | 0.0741
11 | ATCAAGCG | 0.0135
12 | AGCCGAAG | 0.14
13 | CCGGAGTC | 0.235
14 | GATCGCAC | -0.0597
15 | CCACAGTA | -0.1
16 | CAACCGGC | 0.323
17 | CCTATACG | -0.267
18 | AGTATAAC | -0.0238
19 | AGCCGGAA | 0.423
20 | CGGAGTAC | 0.0421
21 | TAATCGGA | 0.248
22 | ATTCTCGG | 0.345
23 | GAAGTGGA | 0.0603
24 | ATCCGGTG | 0.353
25 | GATATATA | 0.349

Row | Sequence | PBM E-score
26 | CGGCCGTC | 0.278
27 | AGGAACAG | -0.19
28 | AAGCGCTA | 0.0496
29 | ATCGGCGC | 0.275
30 | ACCCGAGC | 0.229
31 | AGCCGGAT | 0.402
32 | GGTCCGGA | 0.376
33 | CACCTTGA | -0.151
34 | CATTCGAG | -0.0644
35 | CCTAGTTA | 0.0429
36 | CCACAGAG | -0.188
37 | CCACTAAA | -0.0267
38 | CGGCCGTA | 0.311
39 | AGCGGTGA | -0.0103
40 | CAATTCCG | 0.315
41 | GCTACCGA | 0.0575
42 | CCTCTTCA | -0.18
43 | TAGGTGAA | 0.0169
44 | CCGGCGTA | 0.313
45 | CCGCCGTC | -0.00239
46 | CGGCTAGC | 0.24
47 | GGTCTATA | -0.16
48 | ATCCGGCC | 0.358
49 | GTCTTAAC | -0.122
50 | CACTTATC | -0.0553

Row | Sequence | PBM E-score
51 | CGTTCCGC | 0.262
52 | CCGGATGA | 0.335
53 | ACGGCCGG | 0.372
54 | CGGGGATC | 0.0365
55 | ATATTCCA | 0.16
56 | TAGCACGA | 0.0455
57 | AGCCGGGA | 0.311
58 | AATATCCA | 0.17
59 | AATTTTAT | 0.379
60 | AATCCGAT | 0.275
61 | CCTTCAGC | -0.152
62 | TAAATCCA | 0.00272
63 | GTATGATA | 0.226
64 | GCCGCGGA | 0.386
65 | ACTTGCCA | -0.078
66 | GATTAAAA | 0.296
67 | GCTAGGAA | 0.0829
68 | CGGATATC | 0.285
69 | ATTTAGTC | 0.133
70 | ACGGTTGA | -0.0221
71 | GATGCCAA | -0.105
72 | AACAACGA | 0.112
73 | ACAGGGGA | -0.249
74 | CGGAGATA | 0.406
75 | GTCAACGA | -0.0301

Row | Sequence | PBM E-score
76 | ATCTCCGA | 0.36
77 | TGGCATAA | 0.139
78 | CGGATCCC | 0.171
79 | ATACCCAT | -0.0126
80 | ATAATTAT | 0.386
81 | ATATTAAA | 0.368
82 | ATTCTTCC | 0.083
83 | ATGACGGA | 0.198
84 | CGATTTCC | 0.214
85 | AAGCGCTC | 0.0112
86 | AGATCTAA | 0.0189
87 | CTCCGAAA | 0.266
88 | AGGCGATC | -0.168
89 | GCGGCGTA | -0.0609
90 | GCTCGGTA | 0.129
91 | ATTTTCGG | 0.377
92 | AGACCCAA | -0.134
93 | GCCGAAGC | 0.246
94 | AACCATCA | 0.0573
95 | ATCTTCAA | 0.187
96 | ACCATTCA | 0.00717
97 | GCCGTTAA | 0.169
98 | CGATGTGC | -0.101
99 | AACGTAAG | -0.122
100 | ACCGTGAG | -0.158

Row | Sequence | PBM E-score
101 | GCGGATAA | 0.224
102 | ATAGAAAG | -0.0692
103 | GATTTGTA | 0.103
104 | CAGGATGC | -0.0823
105 | ATTCCGAA | 0.388
106 | TAACAATA | 0.158
107 | ATCCGGTC | 0.214
108 | GCGGGATA | 0.0399
109 | TCCAGGCA | -0.15
110 | AACAACGG | 0.175
111 | AGAGATCT | -0.168
112 | GAGGCCCA | -0.319
113 | CACCGGAA | 0.368
114 | CACTTCTG | -0.207
115 | CCCGGCGA | 0.236
116 | AGCGGAAC | 0.194
117 | CACCAGAC | -0.00896
118 | CACGGCAG | 0.0946
119 | ATCTCCGC | 0.14
120 | TACCGAAA | 0.204
121 | CCGGTTGA | 0.321
122 | TCGAGACA | -0.0512
123 | AGCGCCAA | -0.231
124 | CCCCGAGA | -0.123
125 | GTCCGGCA | 0.285

Row | Sequence | PBM E-score
126 | AGCCCAAG | -0.228
127 | AAGGTTGG | -0.24
128 | AGCCGAAT | 0.392
129 | ACGCCGGC | 0.423
130 | ATGCCGGG | 0.244
131 | GGTGTTCA | 0.0476
132 | TCCCGGGA | 0.337
133 | TGACTACA | -0.022
134 | AATGGTAC | -0.00404
135 | GATCTTTA | 0.106
136 | CGGCTTAG | 0.213
137 | ACAATCGG | 0.307
138 | ACGAATCC | 0.115
139 | AGGTAGGA | -0.06
140 | AGCTAGCC | -0.0869
141 | TGCCGGCA | 0.431
142 | ACCCGGAG | 0.348
143 | AGCGCCGG | 0.351
144 | AGTATATC | 0.155
145 | AGCGCCCG | 0.113
146 | CCGCGGAG | 0.333
147 | ATTAAAAA | 0.323
148 | ATGAAGCA | -0.0497
149 | CTGCGCAA | -0.0246
150 | CGAGACGA | -0.0371

Row | Sequence | PBM E-score
151 | TGTCCAAA | 0.143
152 | CAGTCGCG | -0.189
153 | GGACGGAA | 0.0833
154 | CCGGCCCA | 0.181
155 | GTGGCCAC | -0.0584
156 | ATTTTATG | 0.217
157 | AAAATTAA | 0.168
158 | AACCGCGG | 0.372
159 | TCACGGAA | 0.341
160 | AGAAATTC | 0.077
161 | AACCTATT | -0.139
162 | AATCTGTA | 0.116
163 | AGTACTAG | 0.0969
164 | CGGCCGGA | 0.402
165 | TAGAAATA | 0.126
166 | ATAAGGTC | -0.0447
167 | ACTCCGTG | 0.1
168 | ACTCATTA | -0.0725
169 | CGGCCCCA | -0.282
170 | GGGAATCA | 0.0818
171 | AAATATCG | 0.194
172 | GCCAACCA | -0.155
173 | AGTAATAG | -0.00505
174 | TATTCCAA | 0.115
175 | CGTCCGTA | 0.0308
